GRK2 aptamer HTS – inhibitors of human GRK2 displacing RNA aptamer; P25098; bead flow cytometry, FAM-aptamer displacement from GRK2; inhibition of aptamer binding, % at 10 µM; 330,000 compounds, 0.59% hits; AID 488847;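 active = inhibition of aptamer binding above 40%, roughly 3 SD of noise, on plates passing a quality check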;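 note: median bead fluorescence of bound FAM aptamer so fluorescent compounds give negative values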
LANA-H2B inh – blocks KSHV LANA binding to histone H2A/H2B | cell-free LANA-H2A/H2B peptide, fluorescence polarization | inhibition, % (test concentration not listed) | 320,000 compounds, 0.6% hits | AID 2629; in the data active = inhibition mostly above about 10%, no sharp cut-off; inactive = mostly below about 6.7%
Target sequence (Q9QR71 whole entry, looked up): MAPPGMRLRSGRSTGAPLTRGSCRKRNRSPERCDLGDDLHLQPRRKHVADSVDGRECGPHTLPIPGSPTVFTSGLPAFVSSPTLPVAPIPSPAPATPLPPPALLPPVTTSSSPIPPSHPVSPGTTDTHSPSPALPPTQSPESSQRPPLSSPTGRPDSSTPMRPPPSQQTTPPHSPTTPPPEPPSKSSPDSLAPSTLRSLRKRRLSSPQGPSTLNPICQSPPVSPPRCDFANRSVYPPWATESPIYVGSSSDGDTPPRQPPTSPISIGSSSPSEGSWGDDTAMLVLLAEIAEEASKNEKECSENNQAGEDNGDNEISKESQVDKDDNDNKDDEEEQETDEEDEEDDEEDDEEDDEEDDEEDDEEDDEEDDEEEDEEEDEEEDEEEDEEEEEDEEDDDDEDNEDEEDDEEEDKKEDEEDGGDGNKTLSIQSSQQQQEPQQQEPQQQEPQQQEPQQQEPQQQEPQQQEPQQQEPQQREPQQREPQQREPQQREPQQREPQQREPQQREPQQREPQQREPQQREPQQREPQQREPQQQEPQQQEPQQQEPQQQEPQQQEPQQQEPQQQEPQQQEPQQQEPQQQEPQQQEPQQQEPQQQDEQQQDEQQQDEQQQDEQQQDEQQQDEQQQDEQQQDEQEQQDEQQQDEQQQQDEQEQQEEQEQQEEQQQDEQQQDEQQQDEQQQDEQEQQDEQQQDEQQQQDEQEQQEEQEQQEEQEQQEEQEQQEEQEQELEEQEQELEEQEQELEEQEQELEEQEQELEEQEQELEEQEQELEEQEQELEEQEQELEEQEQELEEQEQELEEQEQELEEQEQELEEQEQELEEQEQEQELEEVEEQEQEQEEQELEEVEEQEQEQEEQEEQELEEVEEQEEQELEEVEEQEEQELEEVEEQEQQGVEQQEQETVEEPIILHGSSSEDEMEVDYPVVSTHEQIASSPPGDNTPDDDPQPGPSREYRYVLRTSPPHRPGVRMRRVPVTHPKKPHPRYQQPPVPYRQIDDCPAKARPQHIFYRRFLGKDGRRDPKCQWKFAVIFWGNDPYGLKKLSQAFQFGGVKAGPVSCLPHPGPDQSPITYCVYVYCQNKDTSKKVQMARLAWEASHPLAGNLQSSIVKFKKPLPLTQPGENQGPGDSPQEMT
PKD1 kinase inh – inhibitors of human PKD1 kinase. Q15139. PKD1 kinase fluorescence polarization assay. inhibition, % (concentration not given with the values). 200,000 compounds, 0.056% hits. AID 797
DSG3 Ab inh – human desmoglein-3 autoantibody binding inhibition | P32926 | DSG3-coupled beads, scFv-anti-DSG3-GFP binding, flow cytometry; hits give low values | binding (percent of control), % at 10 µM | 310,000 compounds, 0.48% hits | AID 588358;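 active = binding more than 3 SD below its plate's average and above zero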;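 note: hits lower antibody fragment binding to DSG3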
VLA-4 inh – inhibition in a human VLA-4 binding assay. P13612. VLA-4 expressing cells, ligand binding flow cytometry. inhibition, % (about 7 µM as worked out from the volumes in the protocol). 330,000 compounds, 0.2% hits
HDAC3 inhib – inhibitors of human histone deacetylase 3; O15379; recombinant HDAC3, fluorogenic peptide/trypsin coupled, fluorescence; inhibition, % at 8.3 µM; 320,000 compounds, 0.15% hits; AID 2718; in the data active = inhibition above about 26%, passing the limit was not always enough
Active calls of the source: *; nt = no result given; ! = not confirmed by another sample. Rows were chosen to be rich in hits. Some 1.8% of all compounds tested hit in one or more screens of this group. Cut-off read from the data, not from the text of the source, unless noted: active = inhibition above about 50%; inactive = the rest.

SMILES	GRK2 aptamer HTS	LANA-H2B inh	PKD1 kinase inh	DSG3 Ab inh	VLA-4 inh	HDAC3 inhib
CC(C)C[C@H]1C(=O)N2CCCC2[C@]2(O)O[C@](NC(=O)[C@@H]3C=C4c5cccc6[nH]cc(c56)CC4N(C)C3)(C(C)C)C(=O)N12 (stereo partly drawn)	7	21*!	1	92	2	-6
O=C(O)c1cccc(N=Nc2c(O)[nH]c(=O)[nH]c2=O)c1	0	0	nt	99	-1	nt
Cn1c(O)c(Cc2ccc(OCc3ccccc3)cc2)c(=O)n(C)c1=O	3	1	nt	68*	8	3
COc1cc2c(c(OC)c1OC)-c1ccc(OC)c(=O)cc1C(N)CC2 (stereo not drawn)	nt	nt	nt	93	nt	nt
Oc1ccc2c3c1O[C@H]1[C@@H](O)CC[C@@]4(O)[C@@H](C2)N(CC2CCC2)CC[C@]314	5	-2	nt	108	15	-2
CCOP(=O)(OCC)c1ccc(OP(=O)(c2cccc([N+](=O)[O-])c2)c2cccc([N+](=O)[O-])c2)cc1	2	0	nt	110	2	57*
NC(N)=Nc1ccc2[nH]c3c(c2c1)C[C@@]1(O)[C@H]2Cc4ccc(O)c5c4[C@@]1(CCN2CC1CC1)[C@H]3O5	0	1	nt	81	48	60*
O=C(c1ccc2c(=O)n(Cc3ccc4c(c3)OCO4)c(=S)[nH]c2c1)N1CCC2(CC1)OCCO2	0	57*	2	97	-5	-2
Cc1ccc(OC(=O)N(C)C[C@@H]2OCc3cnnn3CCCC(=O)N([C@@H](C)CO)C[C@H]2C)cc1	nt	nt	nt	99	nt	nt
N#CC1C(C#N)C2CCC1C1C2N1c1ccccc1 (stereo not drawn)	nt	nt	nt	100	nt	nt
CCOC(=O)C1=C(N)Oc2cc(C)oc(=O)c2C12C(=O)N1c3c(cccc32)C(C)CC1(C)C (stereo not drawn)	0	33*	-4	98	-3	-7
Cc1[nH]nc2ccc(-c3cncc(OC[C@@H](N)Cc4c[nH]c5ccccc45)c3)cc12	nt	nt	nt	98	nt	nt
O=C(NCc1ccc(C(=O)N2CCC3(CC2)OCCO3)cc1)c1ccc2c(c1)OCO2	4	2	6	102	4	-3
CCN(CC)c1ccc(N=Cc2c(O)n(-c3ccccc3)c(=O)[nH]c2=O)cc1	100*	1	nt	105	-23	14
O=C1NC(=O)N(c2ccc3c(c2)OCO3)C(=O)/C1=C/c1ccc(N2CCCCC2)o1	0	-37	-14	138	-17	2
Nc1cc(C(=O)Nc2ccccc2F)ccc1N1CC2CC(C1)c1cccc(=O)n1C2 (stereo not drawn)	nt	nt	nt	92	nt	nt
C[C@]12CCC(=O)C=C1CC[C@@H]1[C@@H]2CC[C@]2(C)C(=O)CC[C@@H]12	3	16*!	-1	94	28	-2
CC(C)[C@H]1C(=O)N2CCC[C@H]2[C@]2(O)O[C@](NC(=O)[C@@H]3C=C4c5cccc6[nH]cc(c56)C[C@H]4N(C)C3)(C(C)C)C(=O)N12	4	11*	6	97	-71	0
Cc1cc(-c2cc(C)c(N)c(C)c2)cc(C)c1N	nt	nt	nt	99	nt	nt
CCOP(=O)(OCC)C(O)c1cccc([N+](=O)[O-])c1 (stereo not drawn)	0	-1	-6	103	31	2
CC[n+]1c(/C=C/C=C/c2ccc(N(C)C)cc2)sc2ccccc21	22	-8	nt	104	-354	1
CC(C)[C@@]1(NC(=O)[C@@H]2C[C@@H]3c4cccc5[nH]cc(c45)C[C@H]3N(C)C2)O[C@@]2(O)[C@@H]3CCCN3C(=O)[C@H](Cc3ccccc3)N2C1=O	0	16*	2	101	-197	0
N#CC(=C(O)c1ccc(S(=O)(=O)N(CCCl)CCCl)cc1)c1nc2ccccc2[nH]1	nt	nt	nt	84	nt	nt
O=C(O)c1cc[c]([Hg][Cl])cc1	0	4	nt	73	-7	95*
CC(=Nc1ccc2c(c1)CCC2)c1c(O)n(C2CCCCC2)c(=O)[nH]c1=O	0	11	-17	100	-4	-5
O=C(c1ccccc1)c1ccc(N=Nc2c(O)[nH]c(=O)[nH]c2=O)cc1	0	5	5	69*	-18	-9
CC12CC(=O)C3C(CCC4CC(=O)C=CC43C)C1CCC2=O (stereo not drawn)	nt	nt	nt	91	nt	nt
